According to PubChem BioAssay:
Active and inactive are the calls of the source. Unless noted, no rule for the calls is given here.

What was measured:
[1] = compound effects on lung adenocarcinoma cell viability – A549, calcein-AM fluorescence, 48 h, basal, profiling panel (AID 1162); conditions: higher = more signal; also: test concentration not given here
[2] = compound effects on differentiated 3T3-L1 adipocyte viability – cell-based, 3T3-L1 adipocytes, calcein-AM fluorescence, 48 h, basal, profiling panel (AID 1163); conditions: 3T3-L1 adipocytes viability, higher = more signal; also: test concentration not given here
[3] = compound effects on hepatocellular carcinoma cell viability – HepG2, calcein-AM fluorescence, 48 h, basal, profiling panel (AID 1164); conditions: higher = more signal; also: test concentration not given here
[4] = compound effects on multiple myeloma cell viability – MM1S, calcein-AM fluorescence, 48 h, basal, profiling panel (AID 1165); conditions: higher = more signal; also: test concentration not given here
[5] = calcein-AM signal in unstimulated myeloma cells – cell-based, calcein-AM fluorescence, 48 h, PK04 Diversity Set, profiling panel (AID 1166); conditions: RPMI8226 myeloma viability, higher = more signal;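 also: cells grown under basal conditions without added stimulus; test concentration not given here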
[6] = JC-1 mitochondrial signal, unstimulated HepG2 cells – cell-based, JC-1 fluorescence, 24 h, 100 nL compound, profiling panel (AID 1167); conditions: HepG2 mitochondrial potential, higher = more signal; also: test concentration not given here
[7] = JC-1 mitochondrial signal, unstimulated adipocytes – cell-based, JC-1 fluorescence, 3T3-L1 adipocytes, 24 h, 100 nL compound, profiling panel (AID 1168); conditions: JC-1 mitochondrial fluorescence, higher = more signal, called active from +8 up or from −8 down; also: test concentration not given here
[8] = JC-1 mitochondrial signal, unstimulated myeloma cells – cell-based, JC-1 fluorescence, RPMI8226, 24 h, 100 nL compound, profiling panel (AID 1169); conditions: JC-1 mitochondrial potential fluorescence, higher = more signal; also: test concentration not given here
[9] = JC-1 mitochondrial signal, unstimulated MM1S myeloma – cell-based, JC-1 fluorescence, 24 h, 100 nL compound, profiling panel (AID 1170); conditions: MM1S mitochondrial potential, higher = more signal; also: test concentration not given here
[10] = resazurin metabolic signal in A549 cells – cell-based, resazurin fluorescence, 24 h, PK04 Diversity Set, profiling panel (AID 1171); conditions: A549 viability, higher = more signal, called active from +8 up or from −8 down; also: test concentration not given here
[11] = resazurin metabolic signal in HepG2 cells – cell-based, resazurin fluorescence, 24 h, PK04 Diversity Set, profiling panel (AID 1172); conditions: HepG2 viability, higher = more signal; also: test concentration not given here
[12] = budding yeast growth changes without added modifier – OD600, strain BY4716, 24 h, basal condition, primary screen (AID 1173); conditions: S. cerevisiae BY4716 growth, OD600, 24 h; higher = more signal, called active from +8 up or from −8 down
[13] = viability profiling in MM1S myeloma cells – cell-based, resazurin fluorescence, basal, 24 h, PK04 Diversity Set, profiling panel (AID 1174); conditions: higher = more signal, called active from +8 up or from −8 down; also: test concentration not given here
[14] = target: Dihydroorotate dehydrogenase (quinone), mitochondrial (Plasmodium falciparum (isolate 3D7)) (UniProt Q08210); assay: inhibition of P. falciparum DHODH – biochemical, C-terminal His tag, absorbance 600 nm, primary screen (AID 1175); conditions: PfDHODH enzyme, DCIP absorbance 600 nm; higher = more signal, called active from +8 up or from −8 down;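 also: recombinant parasite enzyme with a five histidine tag at its C terminus; test concentration not given here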
[15] = inhibition of PAO1 biofilm formation – strain PAO1, LB-PBS medium, absorbance 600 nm, primary screen (AID 1176); also: test concentration not given here; conditions: P. aeruginosa PAO1 growth/biofilm, A600, 12 h; higher = more signal
[16] = growth modulation of vineyard yeast isolate – strain RM11-1a, OD600, basal, 24 h, primary screen (AID 1177);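 also: cultures grown under basal conditions with no added stressor; test concentration not given here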; conditions: S. cerevisiae RM11-1a growth, OD600, 24 h; higher = more signal, called active from +8 up or from −8 down
[17] = growth of efflux-deficient E. coli DRC39 – strain DRC39, OD650, 24 h, E. coli filamentation inducers, primary screen (AID 1178);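 also: growth measured as culture turbidity by optical density at 650 nm; test concentration not given here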; conditions: E. coli DRC39 acrAB, higher = more signal, called active from +8 up or from −8 down
[18] = growth of efflux-deficient E. coli DRC39 – strain DRC39, OD650, 48 h, E. coli filamentation inducers, primary screen (AID 1179);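 also: screen aims at cell division blockers that make cells filament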; conditions: E. coli DRC39 delta-acrAB growth, higher = more signal, called active from +8 up or from −8 down
[19] = viability profiling in RPMI8226 myeloma cells – cell-based, resazurin fluorescence, basal, 24 h, PK04 Diversity Set, profiling panel (AID 1180); conditions: higher = more signal;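 also: RPMI8826 multiple myeloma cell line at 5000 cells per well; test concentration not given here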
[20] = target: E3 ubiquitin-protein ligase XIAP (Homo sapiens) (UniProt P98170); assay: small molecules binding XIAP protein – biophysical, small-molecule microarray, fluorescence 635 nm, primary screen (AID 1181); conditions: higher = more signal;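 also: score merges 667 nm emission and signal to noise over triplicate slides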
E3 ubiquitin-protein ligase XIAP (Homo sapiens), sequence (P98170 whole entry, looked up): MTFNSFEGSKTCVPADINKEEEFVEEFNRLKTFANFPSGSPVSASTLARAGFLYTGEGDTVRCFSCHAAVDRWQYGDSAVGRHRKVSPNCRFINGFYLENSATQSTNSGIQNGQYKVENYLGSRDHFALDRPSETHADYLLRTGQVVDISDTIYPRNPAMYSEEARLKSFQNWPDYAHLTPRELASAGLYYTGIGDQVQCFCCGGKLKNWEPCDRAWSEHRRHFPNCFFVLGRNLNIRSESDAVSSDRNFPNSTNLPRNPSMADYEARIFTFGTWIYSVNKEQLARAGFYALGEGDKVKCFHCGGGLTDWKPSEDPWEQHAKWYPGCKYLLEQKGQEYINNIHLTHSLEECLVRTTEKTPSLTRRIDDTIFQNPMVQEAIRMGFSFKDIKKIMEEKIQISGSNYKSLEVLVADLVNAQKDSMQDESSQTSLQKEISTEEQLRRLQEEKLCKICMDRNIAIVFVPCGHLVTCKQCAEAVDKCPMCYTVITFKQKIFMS

Dihydroorotate dehydrogenase (quinone), mitochondrial (Plasmodium falciparum (isolate 3D7)), sequence (Q08210 whole entry, looked up): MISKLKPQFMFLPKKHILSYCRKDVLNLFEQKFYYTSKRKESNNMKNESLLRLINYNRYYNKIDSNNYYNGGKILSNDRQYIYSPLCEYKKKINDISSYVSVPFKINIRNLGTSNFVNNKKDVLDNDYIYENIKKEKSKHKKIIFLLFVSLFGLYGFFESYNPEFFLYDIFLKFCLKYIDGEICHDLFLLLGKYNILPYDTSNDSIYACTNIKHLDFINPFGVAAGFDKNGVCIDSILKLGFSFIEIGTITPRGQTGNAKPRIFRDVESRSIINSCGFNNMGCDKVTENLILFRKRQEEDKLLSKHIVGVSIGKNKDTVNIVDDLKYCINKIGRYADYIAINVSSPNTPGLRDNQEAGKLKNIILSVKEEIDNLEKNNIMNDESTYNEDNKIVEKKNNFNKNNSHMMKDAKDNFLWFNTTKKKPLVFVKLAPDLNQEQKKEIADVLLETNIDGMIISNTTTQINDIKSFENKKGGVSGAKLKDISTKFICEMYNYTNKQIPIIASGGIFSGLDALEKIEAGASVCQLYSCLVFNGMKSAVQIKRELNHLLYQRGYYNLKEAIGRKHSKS

| SMILES | z-score [1] | z-score [2] | z-score [3] | z-score [4] | z-score [5] | z-score [6] | z-score [7] | z-score [8] | z-score [9] | z-score [10] | z-score [11] | z-score [12] | z-score [13] | composite z-score [14] | z-score [15] | z-score [16] | z-score [17] | z-score [18] | z-score [19] | composite z-score [20] |
| --- | --- | --- | --- | --- | --- | --- | --- | --- | --- | --- | --- | --- | --- | --- | --- | --- | --- | --- | --- | --- |
| C=CCN1C(=O)[C@@]2(O[C@@H](CCn3cc([C@H](O)c4ccccc4)nn3)[C@H]([Si](C)(C)c3ccc(OC)cc3)[C@H]2C)c2cc(N3C(=O)c4cccc5cccc3c45)ccc21 | 0.248 | -0.0484 | -1.93 | -1.87 | -4.04 | 0.319 | -0.127 (inactive) | -0.929 | -1.37 | -1.94 (inactive) | -1.36 | 0.318 (inactive) | -2.17 (inactive) | -0.0217 (inactive) | 0.72 (inactive) | 1.72 (inactive) | 0.0833 (inactive) | -0.0869 (inactive) | -2.42 | 0.212 |
| C=CC[C@@]1(C(=O)OC)N=C(c2ccc(OCCCO)cc2)O[C@@H]1c1ccccc1N=[N+]=[N-] | -1.28 | 1.02 | -0.361 | -0.473 | -3.03 | 1 | 0.645 (inactive) | -0.983 | 0.0955 | -1 (inactive) | -0.0361 | -1.28 (inactive) | -0.768 (inactive) | 1.09 (inactive) | -0.043 (inactive) | 1.72 (inactive) | 0.906 (inactive) | -1.05 (inactive) | -0.937 | 0.0142 |
| COc1ccc([Si](C)(C)[C@@H]2[C@@H](CC(=O)N(CCO)Cc3ccccc3)O[C@]3(C(=O)N(Cc4ccc(I)cc4)c4ccccc43)[C@H]2C)cc1 | -1.14 | 0.909 | -1.59 | -2.54 | -4.17 | 1.17 | 0.448 (inactive) | -1.2 | -0.732 | -2.88 (inactive) | -1.42 | -0.498 (inactive) | -2.27 (inactive) | 1.07 (inactive) | 1.1 (inactive) | 2.45 (inactive) | -0.318 (inactive) | -0.699 (inactive) | -2.52 | -0.0658 |
| Cc1ccc(S[C@]2(C(=O)NCCCN(C)C)CC(=O)N(C3Cc4ccccc4C3)[C@@H]2c2ccc(CO)cc2I)cc1 | 0.691 | -0.749 | -0.563 | -2.64 | -2.5 | -0.188 | -1.28 (inactive) | -0.201 | -1.09 | 0.471 (inactive) | -0.595 | -3.43 (inactive) | -2.99 (inactive) | 0.505 (inactive) | 0.531 (inactive) | 0.609 (inactive) | -0.605 (inactive) | -0.623 (inactive) | -2.37 | -0.0999 |
| O=C1c2ccccc2[C@@]2(Cc3ccccc3N(Cc3ccccc3)C2=O)[C@H](c2ccc(CO)cc2)N1Cc1ccccc1Cl | -0.334 | 0.331 | -0.826 | -0.411 | 0.139 | 1.1 | -0.407 (inactive) | -0.972 | -0.316 | -0.166 (inactive) | 0.645 | 0.0388 (inactive) | 0.685 (inactive) | -3.2 (inactive) | -0.425 (inactive) | 0.0513 (inactive) | 0.134 (inactive) | 0.86 (inactive) | 0.694 | 0.147 |
| CC(C)[Si](C#CCCc1ccccc1)(O[C@H](c1ccccc1)c1cn(Cc2ccccc2)nn1)C(C)C | -0.865 | 0.254 | -1.01 | -0.505 | -0.297 | 0.907 | -0.979 (inactive) | -0.631 | -1.08 | 1.43 (inactive) | 1.5 | -8.07 (active) | -0.016 (inactive) | -0.262 (inactive) | -0.206 (inactive) | 0.129 (inactive) | -0.0409 (inactive) | 0.451 (inactive) | -0.052 | -0.0117 |
| CC(C)C[C@H]1NC(=O)C([C@@H](C)OCc2ccccc2)NC(=O)[C@@]23C(=O)N[C@@H](Cc4ccccc4)C2[C@H](C)[C@@]2(C)O[C@H]2C3/C=C/C/C=C\CNC1=O (stereo not given in full) | -0.469 | 1.9 | -0.3 | -0.936 | -1.53 | 0.169 | 0.679 (inactive) | -0.872 | 0.277 | 0.154 (inactive) | -0.662 | -0.0256 (inactive) | -0.521 (inactive) | -0.116 (inactive) | 0.294 (inactive) | -0.3 (inactive) | 0.12 (inactive) | -0.0809 (inactive) | -0.0732 | 0.172 |
| C=C(C)[C@@H]1CC=C(C(O)C2C=CC3C(=O)N(c4ccccc4)C(=O)C3N2Nc2ccc([N+](=O)[O-])cc2)CC1 (stereo not given in full) | 0.485 | 0.153 | 0.736 | -0.807 | -0.493 | -0.307 | -2.47 (inactive) | -0.507 | 0.451 | -0.963 (inactive) | -0.783 | 0.139 (inactive) | -0.66 (inactive) | 1 (inactive) | 0.741 (inactive) | 0.526 (inactive) | -1.17 (inactive) | -1.37 (inactive) | -0.204 | -0.0848 |
